Shown are actives, neighbours in structure and some others; about 4.2% of the full set was active somewhere.
hgDAF12 agonist – hgDAF-12 agonism, primary luciferase screen; HEK293 GAL4-hgDAF12 UAS-luciferase reporter, agonist luminescence; normalized to butyrate control; activation, % at 6.8 µM; actives 1.8% (n = 370,000);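 active means activation above a cutoff set at the mean of all screened compounds plus 3 SD, cut at about 10% in these data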
hcDAF-12 act – activates DAF-12 receptor from parasite H. contortus. activation, % at 6.8 µM. AID 652067. HEK293 hcDAF-12 lit1-tk-luc reporter, luminescence; 0% DMSO, 100% Δ7-dafachronic acid. actives 1.4% (n = 370,000);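 active means activation above the mean of all tested compounds plus 3 SD, cut at about 5.5% in these data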
DAX1 StAR inh – inhibitors of DAX1 repression of SF-1 activated StAR promoter. actives 1.1% (n = 370,000). AID 652010. HEK293T StAR-luciferase reporter, SF-1/DAX-1 repression relief. inhibition, % at 6.8 µM;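 active means inhibition above the mean over all tested compounds plus 3 SD, cut at about 3.6% in these data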;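 further: higher inhibition means more luminescence from relief of DAX-1 repression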
esBAF inh – SWI/SNF esBAF complex inhibition; actives 2% (n = 350,000); mouse ES cells, Bmi1-luciferase knock-in reporter, 24 h; 100% = twice the neutral-well signal; AID 602393; reporter increase, % at 12.5 µM; in the data active means activation above about 40%; inconclusive means no clear call, values can overlap the other calls;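 further: a rise in the Bmi1 reporter signal indicates esBAF inhibition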
ssDAF-12 act – activates DAF-12 receptor from parasite S. stercoralis; HEK293 ssDAF-12/GRIP1 lit1-tk-luc reporter, luminescence; % of 3 µM dafachronic acid response; activation, % at 6.8 µM; actives 1% (n = 370,000); AID 652126;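 active means activation above the mean over all tested compounds plus 3 SD, cut at about 0.9% in these data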
Wnt act – activators of Wnt/beta-catenin signaling | activation, % at 9.35 µM | actives 1.2% (n = 300,000) | Wnt/beta-catenin reporter cell assay, activator, plate reader; in the data active means activation above about 30%, passing the limit was not always enough; inconclusive means no clear call, values can overlap the other calls
A number is an active result; . = inactive; ? = inconclusive; / = no result shown.

SMILES | hgDAF12 agonist | hcDAF-12 act | DAX1 StAR inh | esBAF inh | ssDAF-12 act | Wnt act
C[C@@H](NC(=O)C[C@H]1C=C[C@H](NC(=O)C2CCC2)[C@@H](CO)O1)c1ccccc1 | / | / | / | . | / | /
O=C(NN=Cc1ccccc1Cl)c1ccc(-n2cnnn2)cc1 | . | . | . | . | . | .
C[C@@H]1CN([C@H](C)CO)C(=O)c2cc(NC(=O)NC3CCCCC3)ccc2O[C@@H](C)CCCCO[C@H]1CN(C)Cc1ccccc1 | / | / | / | . | / | /
COc1ccc(NC(=O)c2ccc(OCC3CCCO3)cc2)cc1Cl (stereo not given) | . | . | . | 42 | . | .
C[C@@H]1CN([C@@H](C)CO)C(=O)Cc2cc(NC(=O)C3CC3)ccc2O[C@H]1CN(C)C(=O)Nc1ccccc1 | / | / | / | . | / | /
N/C(=N\OC(=O)Cc1ccc(Cl)cc1)c1ccccn1 | . | . | . | 46.9 | . | /
N#C/C(=C(/O)CCl)c1nc(-c2ccccc2)cs1 | . | . | . | . | 1.3 | .
Cn1c(NCc2cccs2)nc2ccccc21 | . | 6.1 | . | 49.7 | 1.7 | /
C[C@@H]1CN([C@H](C)CO)C(=O)c2cc(NC(=O)NC3CCCCC3)ccc2O[C@@H](C)CCCCO[C@H]1CN(C)Cc1ccc2c(c1)OCO2 | / | / | / | . | / | /
COC(=O)c1ccc(/C=N/Nc2nc(-c3ccc(C)cc3)cs2)cc1 | / | / | / | . | / | /
O=C(Nc1cccc([N+](=O)[O-])c1)c1ccc(-c2ccccc2)cc1 | . | . | . | / | . | .
C[C@H](CO)N1C[C@H](C)[C@@H](CN(C)CC2CC2)Oc2cc(-c3cccc(C#N)c3)ccc2S1(=O)=O | / | / | / | . | / | /
C[C@@H]1CN([C@@H](C)CO)S(=O)(=O)c2ccc(/C=C/c3ccccc3)cc2O[C@H]1CN(C)C(=O)c1ccc2c(c1)OCO2 | / | / | / | . | / | /
NNc1nc2c(-c3cccc(C(F)(F)F)c3)nnn2c2ccccc12 | . | 6.5 | . | . | . | .
COCC(C)NC(=O)NC(=O)c1ccc(Cl)cc1 (stereo not given) | . | . | . | . | 1.1 | /
C[C@H](CO)N1C[C@H](C)[C@H](CN(C)Cc2ccc(Oc3ccccc3)cc2)Oc2ccc(NS(C)(=O)=O)cc2CC1=O | / | / | / | . | / | /
FC(F)(F)c1ccccc1Cc1c(-c2ccc(Cl)cc2)nc2ccc(Br)cn12 | . | . | . | 42.4 | . | .
O=C(c1ccco1)[C@@H]1[C@@H]2C(=O)N(c3ccc(F)cc3)C(=O)[C@@H]2C2c3ccccc3C=CN21 (stereo not given in full) | . | . | . | / | . | /
CC(C)C(OC(=O)c1cc2c(s1)CCCCC2)C(=O)NC(N)=O (stereo not given) | . | 5.8 | . | / | . | /
CCC(=O)Nc1ccc2c(c1)C(=O)N(C)[C@@H]1CC[C@@H](CC(=O)NCCc3ccncc3)O[C@@H]1CO2 | / | / | / | . | / | /
COC(=O)[C@]12C=CCN1[C@H](c1ccc(OC)c(OC)c1)c1c(c3ccccc3n1S(=O)(=O)c1ccc(C)cc1)C2 | . | . | . | / | 3.8 | /
Cc1cc2nc(-c3cccnc3SCC(=O)NC(C)C)[nH]c2cc1C | . | . | 4.1 | / | . | .
CC(=O)NCC1(O)CCCC(C)C1 (stereo not given) | . | . | . | / | . | 41
O=C(Nc1cc(F)ccc1F)N1C[C@H]2[C@@H](c3ccccc31)[C@H](CO)N2CC1CCCC1 | / | / | / | . | / | /
CCCc1ccc2oc(C(=O)N(C)Cc3ccn[nH]3)c(C)c2c1 | . | . | . | 75 | . | .
SMILES | hgDAF12 agonist | hcDAF-12 act | DAX1 StAR inh | esBAF inh | ssDAF-12 act | Wnt act
CO[C@H]1CN(C)C(=O)c2cc(NS(C)(=O)=O)ccc2OC[C@@H](C)N(C(=O)c2ccc3c(c2)OCO3)C[C@@H]1C | / | / | / | . | / | /
Nc1cc(N)nc(SCC(=O)c2ccccc2)n1 | . | . | . | / | . | .
O=C(Nc1ccc(F)cc1)C1CC2CCC1C2 (stereo not given) | . | . | . | . | . | .
COCC(=O)Nc1ccc2c(c1)C(=O)N(C)C[C@@H](OC)[C@H](C)CN(Cc1ccncc1)[C@@H](C)CO2 | / | / | / | . | / | /
Fc1ccc(-c2ccc3c(c2)C2CC3CCN2Cc2ccc3c(c2)OCO3)cc1 (stereo not given) | . | . | . | . | . | .
O=S(=O)(NCCSc1nnnn1-c1ccccc1)c1cccs1 | . | . | . | 53 | . | .
COc1ccc(NC(=O)c2cc3ccccc3oc2=O)c(OC)c1 | 11 | . | . | 47 | . | .
CCCOc1ccc(OCCSc2nnc(N)s2)cc1 | . | . | . | 53 | . | /
Cc1nc(SCC(=O)c2cccs2)c2oc3ccccc3c2n1 | . | . | . | / | . | 71
C[C@H]1CN([C@@H](C)CO)C(=O)c2cc(-c3ccccc3)cnc2O[C@@H]1CN(C)C(=O)Cc1ccccn1 | / | / | / | . | / | /
O=C(/C=C/Nc1ccc(F)c(F)c1)c1ccc(Br)cc1 | 12 | . | . | / | . | .
Cc1noc(C)c1NC(=O)Nc1ccc2c(c1)C(=O)N([C@@H](C)CO)C[C@@H](C)[C@@H](CN(C)S(=O)(=O)c1ccccc1)OCCCC[C@@H](C)O2 | / | / | / | . | / | /
O=C(OCC(=O)N1CCC(Cc2ccccc2)CC1)c1cc(Cl)ccc1O | . | . | 3.9 | . | . | .
CO[C@@H]1CN(C)C(=O)c2cc(NC(=O)c3nc4ccccc4s3)ccc2OC[C@@H](C)N(Cc2cccnc2)C[C@H]1C | / | / | / | 51.3 | / | /
O=C(CC(C(=O)O)c1c[nH]c2ccccc12)c1ccccc1 (stereo not given) | . | . | . | 27.4 | . | .
COc1cccc(NC(=O)NCCC2=CCCCC2)c1 | . | . | . | ? | . | .
Cc1ccc(S(=O)(=O)N(C)C[C@H]2Oc3ccc(NS(=O)(=O)c4ccccc4)cc3C(=O)N([C@H](C)CO)C[C@H]2C)cc1 | / | / | / | . | / | /
Nc1ccc2nc(SCc3ccccc3F)sc2c1 | . | . | . | / | 1.0 | .
COc1ccc(/C=C/C(=O)Nc2ccccc2C(=O)O)cc1OC | . | . | . | . | . | .
O=C(COc1ccc2c(c1)OCO2)Nc1ccc(Cl)cn1 | . | . | . | 46.1 | . | .
N#C[C@@H]1[C@H](c2ccc(C#CC3CCCCC3)cc2)[C@H](CO)N1C(=O)c1cccc(F)c1 | / | / | / | . | / | /
O=C(Nc1cc(-c2ccccc2)[nH]n1)c1ccc(Cl)cc1 | . | . | . | 59.0 | 1.7 | 40.1
CN(Cc1ccccc1)S(=O)(=O)c1ccc(Cl)c(C(=O)NCCCN2CCOCC2)c1 | . | . | . | . | . | 57.3
Cc1cccc(NC(=O)c2cccc([N+](=O)[O-])c2O)c1C | 13 | . | 4.1 | / | . | 49
O=C(CSc1ccc(Cl)cc1)Nc1ccc(NC(=O)c2ccco2)cc1 | . | . | . | . | . | /
SMILES | hgDAF12 agonist | hcDAF-12 act | DAX1 StAR inh | esBAF inh | ssDAF-12 act | Wnt act
O=C(C=Cc1ccc2c(c1)OCO2)C=Cc1ccc2c(c1)OCO2 | . | . | . | / | . | .
CSc1nsc(SCC(=O)Nc2ccccc2)n1 | . | . | . | . | . | .
CC(C(=O)N1CCOCCOCCOCCOCCOCC1)N1C(=O)c2ccccc2C1=O (stereo not given) | . | . | . | / | . | .
CCC(=O)N(C)C[C@H]1Oc2cc(/C=C/c3ccccc3)ccc2S(=O)(=O)N([C@@H](C)CO)C[C@@H]1C | / | / | / | . | / | /
Cc1ccc(NC(=O)c2ccc3c(c2)nnn3C)cc1 | . | . | . | / | . | 39
Cc1ccn2c(=O)nc(SCC(=O)c3ccccc3)nc2c1 | . | . | . | 42.3 | . | .

Source: PubChem (several laboratories)
